Data as given in PubChem BioAssay (EPA / NIEHS).
Active and inactive are the calls of the source. How the source made its calls: active means hit-call score of the fitted dose curve at least 0.9, where 1 is the maximum; inactive means score below 0.9.

Assay: CCTE_Shafer_MEA_acute_burst_number: CCTE's Neural Acute Assay for Single-Electrode Bursts, Shafer Lab (AID 2284013)
Experimental: CCTE_Shafer_MEA_acute assay is conducted using Axion Biosystems 48 well microelectrode array (MEA) plates and Maestro recording system. Each well of the MEA plate contains a grid of 16 microelectrodes embedded in the culture surface. Electrically active cells, such as neurons, can be cultured over the electrodes, and electrical activity in these cells can be recorded extracellularly. The spontaneous firing of neurons is captured from each electrode on a microsecond timescale providing both temporally and spatially precise data. […] The CCTE_Shafer_MEA_acute assay uses primary cultures of rat cortical neurons. As these cultures mature over time, neural networks develop functional activity and form cohesive networks in which electrical activity can be highly coordinated. Baseline 40-minute recordings are made on days post-plating 13 or 15, followed by a secondary 40-minute recording after chemical exposure.CCTE_Shafer_MEA_acute_burst_number is a component of the CCTE_Shafer_MEA_acute assay. It measures the total number of single-electrode bursts (temporally-clustered groups of action potential firing) during a recording in a microelectrode array (MEA) using Axion Biosystems Maestro 768 channel amplifier with the AxIS adaptive spike detector. The recordings before and after chemical treatment are used to calculate a percent change in the burst number in each well.Data from the assay component CCTE_Shafer_MEA_acute_burst_number was analyzed into 1 assay endpoint. This assay endpoint, CCTE_Shafer_MEA_acute_burst_number, was analyzed in the negative analysis fitting direction relative to DMSO as the negative control and baseline of activity. Using a type of functional reporter, gain or loss-of-signal activity can be used to understand electrical activity.
Spontaneous activity in the cortical cultures was recorded using an Axion Biosystems Maestro 768 channel amplifier and Axion Integrated Studios (AxIS) v1.8 (or later) software. The amplifier recorded from all channels simultaneously (gain = 1200 x; sampling rate = 12.5 kHz/channel): raw signals were filtered with a Butterworth band-pass filter (300-5000 Hz), which filters out slower local field potentials leaving only fast potentials, i.e., "spikes", arising from extracellular currents associated with action potentials (Pine 2006; Wheeler and Nam 2011). On-line spike detection of filtered signals was conducted with the AxIS adaptive spike detector, using a threshold of 8x the root mean squared (rms) noise on each channel. Any electrodes with rms noise levels greater than 5 uV were grounded (e.g., no data were recorded). Once grounded, an electrode was grounded for the duration of the experiment. All recordings were conducted at 37 C. Wells were deemed usable if on the day of the exposure >/= 10 electrodes were active (defined as >/= 5 spikes/min). On DIV 13 or 15, a minimum of three wells from one cortical culture preparation were treated with each compound (0.03-40 uM). Prior to recording baseline activity, each mwMEA plate was placed in the Maestro at 37 C and allowed to sit for 20 min while firing rates stabilized. Baseline activity (40 min) was recorded before the addition of each compound. An additional 40 min of spontaneous activity was recorded in the presence of each compound. Changes in network parameters relative to baseline were assessed following compound treatment.

| Compound | outcome | AC50 |
| --- | --- | --- |
| FC(F)(F)C(F)(F)C(F)(F)C(F)(F)C(F)(F)C(F)(F)CCI | inactive |  |
| NCC1(Cc2noc(=O)[nH]2)CCCCC1 | inactive |  |
| Clc1cc(Cl)c(Cl)cc1Cl | inactive |  |
| C=CCc1ccc(O)c(OC)c1 | inactive |  |
| Nc1nc(N)c2nc(CNc3ccc(C(=O)N[C@@H](CCC(=O)O)C(=O)O)cc3)cnc2n1 | inactive |  |
| Cc1ccc2ncccc2c1 | inactive |  |
| Nc1ccc2c(c1)C(=O)c1ccccc1C2=O | inactive |  |
| CC(=O)C(C)=CC1C(C)=CCCC1(C)C (configuration not stated) | inactive |  |
| Cc1ccc(C(C)C)c(O)c1 | inactive |  |
| C=CCOC(=O)c1ccccc1C(=O)OCC=C | inactive |  |
| c1cc(-c2ccncc2)ccn1 | inactive |  |
| CC(C)(C)c1cc(O)c(C(C)(C)C)cc1O | inactive |  |
| Nc1ccccc1N | inactive |  |
| COc1ccc2c(c1)c(CC(=O)O)c(C)n2C(=O)c1ccc(Cl)cc1 | inactive |  |
| CCCc1cc(=O)[nH]c(=S)[nH]1 | inactive |  |
| O=C(O)CCCCC(=O)O | inactive |  |
| CCCCCCCCCCO | inactive |  |
| CCCCCCCCCCCCCCCCCC(=O)O | inactive |  |
| C[Si]1(C)O[Si](C)(C)O[Si](C)(C)O[Si](C)(C)O1 | inactive |  |
| CN[C@H]1CC[C@@H](c2ccc(Cl)c(Cl)c2)c2ccc(S(N)(=O)=O)cc21 | inactive |  |
| Cc1ccc(C)c(O)c1C | inactive |  |
| CCOC(=O)C(C)(C)Oc1ccc(Cl)cc1 | inactive |  |
| COc1ccc(S(=O)(=O)N2C(=O)[C@@](c3ccccc3OC)(N3C[C@H](O)C[C@H]3C(=O)N(C)C)c3cc(Cl)ccc32)c(OC)c1 | inactive |  |
| CNCc1cc(F)ccc1Oc1ccc(Cl)c(Cl)c1 |  | 2240 nM (active) |
| CN1CCCC1=O | inactive |  |
| NS(=O)(=O)c1cc2c(cc1Cl)NCNS2(=O)=O | inactive |  |
| CC(=O)Oc1ccccc1C(=O)O | inactive |  |
